Screen size: about 53,000 sequences; about 3,700 (7%) were called active. This is one part of a sample in which actives are shown more often than they occur.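 Rule for the calls: active = gene knockdowns whose robust z-score for IL-1 alpha signal is at least 2 or at most -2, so actives lie on both sides; inactive = the rest.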
Test: Components of the Cytosolic LPS Sensing Pathway: Gene Identification via Genome-wide siRNA Screen;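 note: robust z of the log signal after scaling to non-targeting control siRNA wells of the plate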
Conditions: RAW264.7 macrophages, IL-1a HTRF, actives lie on both sides, screened at 100 nM (by protocol), cells primed 5 h with Pam3CSK4 first
Method in brief: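 Read-out: IL-1a HTRF on supernatant, divided by plate negative-control median ×100, log-transformed and converted to robust z-score. Cells were RAW264.7 given 100 nM siRNA, Pam3CSK4-primed 5 hours, then LipidA-transfected 24 hour.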

Sequence	z-score
GGCUGUAAUGACGAAUACATT against Naa25	0.764 (inactive)
CCAUAGACUAUUAUCCUUATT against Uhrf1bp1l	-0.282 (inactive)
GGCAAGAAGGACAAUGAGUTT against Mb21d2	-2.82 (active)
GGACAACAUUGACAAGUUCTT against Clcn7	1.36 (inactive)
GGAAACCUGUUUGAUUUUGTT against Aasdhppt	0.798 (inactive)
GGCAGAAAGACAUUUUCUUTT against Ift80	-2.53 (active)
GGGCAAUGGGUGAUCUAAUTT against Phactr1	0.00934 (inactive)
GGAAGCAAGUAUCCCGAAUTT against Snhg11	-2.58 (active)
GCUGAUGCUCCAUUGAAUGTT against Prr27	0.228 (inactive)
CCUACCGUUACCUAAGUGATT against Kcnj5	-1.15 (inactive)
GGUAGAAGAGUCUGAUCAUTT against Sfrp1	-0.0589 (inactive)
GGACACACUCUACUUCCCATT against Mrgprg	-0.196 (inactive)
GGCACGAUGGUUCAUCCUUTT against Plek2	-2.01 (active)
GGCAGAACGGAAUAAAAUGTT against Stag2	-3.03 (active)
GGCUAAUCACCAAUUUCUUTT against Derl2	-1.19 (inactive)
GGCCUUCACGUCUGGAAAUTT against Cnot10	-0.163 (inactive)
CCCAGGUGUAUUUUACAUATT against D10Wsu102e	-0.00657 (inactive)
CCGAUUUUUACUUUUAGCUTT against Slc16a7	1.86 (inactive)
GGGUUCACAUGGCAUAGUCTT against Zfp1	-0.0137 (inactive)
GCUCCAAUAGCGUAUAUUATT against Pigt	-0.75 (inactive)
GGAGUUGUGAAUUUCUCGUTT against Sri	-0.198 (inactive)
GGUUCAAUUCAAGUCUUUATT against Olfr195	0.339 (inactive)

Sequence	z-score
GCGAAGCGAAUCCUUUUUCTT against Fosl2	0.0982 (inactive)
GGGACGUGCAAUUGUCUGATT against Mfsd6	0.0857 (inactive)
CCAGACAUGAAACUUGUAUTT against Mms19	-0.165 (inactive)
GCUGCUGAUAACAUCCGACTT against Golga5	0.554 (inactive)
GGCUUUAACAUCAAAGCAATT against Mgarp	0.0459 (inactive)
GGUGACUGGUUUGUUGCUUTT against Pstk	-1.39 (inactive)
GCUCUAAACAUGAUUCAAGTT against Akap9	1.17 (inactive)
GGUGUGGGAUUUCUACACUTT against Sbf1	0.0854 (inactive)
CCUACGUGAACAUGACGGUTT against Agfg1	0.096 (inactive)
GGUGGAAGCAAGAGAAAAUTT against Tnp1	2.03 (active)
GCUCCAGCUCUGCUUUAAGTT against 4931440P22Rik	1.28 (inactive)
CCAUCUGGACUUCAGUUUUTT against Rap1gap2	0.901 (inactive)
GGAUCACAGCAGAAGAAAUTT against Tmem144	-2.95 (active)
CGGUCUGCUCUACAUUGUCTT against Nek4	1.39 (inactive)
GGUAAUCAGUAGUGACUUATT against Mkln1	0.229 (inactive)
CGAACAUGUACAACAAAGATT against Cacna2d3	-0.181 (inactive)
GGGACGUGUUAAAAAGGGCTT against Cldn5	0.0829 (inactive)
CGCGAGCUCAGAAUACAUGTT against Btn1a1	2.5 (active)
GGAUACAUUAAUUGUUUGGTT against Ppp4r3b	2.55 (active)
GGGUAAUAGACCAUUUCUUTT against Olfr124	0.255 (inactive)
GGAUUUUCACCAACAGCCUTT against Gh	0.046 (inactive)
GGCCCUUACAGAGUCUGGATT against B930095G15Rik	0.833 (inactive)

Sequence	z-score
GGUUCCUCACAAGCAUUCUTT against Olfr818	0.276 (inactive)
GCCAAGAAAGAUCAUUGACTT against Far2	-0.703 (inactive)
GGAUGAAGACCUUGAACGGTT against Slc28a3	1.48 (inactive)
GCCCUUAAUUGAACAAAUATT against Otud7b	0.0529 (inactive)
GGCCCACAAGAAGAACAAGTT against Zfp423	1.29 (inactive)
GGGCAAAUGAUAUAAGGAUTT against Ndufa12	-0.585 (inactive)
GGUGGAAGCACUCAAUAAGTT against Pik3cb	-1.24 (inactive)
GGUUUUUGUGGAAAUGUGGTT against Smpd4	-2.58 (active)
GCUCACUUGUAGUGCUUUATT against Arf2	1.88 (inactive)
GGGCUAAUGAGAUAGGUUUTT against Slc19a2	2.18 (active)
CGCACUUACCGUGUCCUAUTT against Homer3	0.0495 (inactive)
GGAGUAGCUGUUCUAAUUGTT against Scamp5	-1.65 (inactive)
GGGACUAUUCCUCCAGAGUTT against Cast	-0.439 (inactive)
GGCAAUAUGUCGUAUGUAATT against Sfmbt2	-2.13 (active)
GCAAUCACCAAAUCACUAGTT against Fstl1	-0.123 (inactive)
CGCCAGAGUGCAUAGUCUUTT against Mindy2	1.94 (inactive)
GGAACUGGAGAUGCACAGCTT against Mtcl1	1.2 (inactive)
CCACCGGAAUGACAUAAUGTT against Klk11	-0.578 (inactive)
GGGAAAGCCAUCCUUCACUTT against Erich5	0.288 (inactive)
GGAACAAAGACAUGUAUCATT against Zgpat	-0.931 (inactive)
CCGUAGCGAGACUUACAUCTT against Asic3	1.88 (inactive)
GGAUGUGGUGGUAUUAGACTT against Phykpl	2.5 (active)

Sequence	z-score
GGACGAUUCCCAGUUUCUGTT against Phf1	1.25 (inactive)
CGCUAGCUUAUUUUCCGCCTT against Slc49a4	1.1 (inactive)
GCGGCUUAGUCCAUCAGGATT against Aplf	0.819 (inactive)
GGAAAAGUGACGGUAUCUATT against Rpsa	-2.04 (active)
GGUGGAUGUCUUCUUCAACTT against Gata2	0.697 (inactive)
GGACUGUAUGUGGAAUGGCTT against Bmyc	-0.46 (inactive)
GGACAGCUGGCUUCUAAAUTT against Lmntd1	0.137 (inactive)
GCCACAACAAACCUACGACTT against Xpc	-1.32 (inactive)
GCAUAAUGGAUGGAAAGUCTT against Tasp1	1.1 (inactive)
CCUAGAGAGACAUAUUGUUTT against Vstm4	-0.206 (inactive)
CCAAUUUCCUUUCAGACUGTT against Cxxc4	-1.2 (inactive)
GCCAUGACCAUCUUUCUCUTT against Olfr1413	-3.03 (active)
CCGGUUGAGUUCACAGAAUTT against Atad3aos	-2.44 (active)
GGAGAAUUUGGAAAGUGAGTT against Rnf150	0.0696 (inactive)
GCAGGAUGCAGCGAUAGUUTT against Slc2a6	-0.952 (inactive)
GGAUUGAAACAGAUGAGAGTT against Gtf2e1	0.833 (inactive)
GGCAUGGAAUAUGAUGUUATT against Nlrp9b	-1.72 (inactive)
GGUCAAGAAAUGGGCAAGCTT against Arhgdib	1.14 (inactive)
GCACCAAGUCGUAUAAACATT against Sh3glb1	-0.391 (inactive)
GGAAUUUGCUGCCCUCCUATT against Smad3	-0.206 (inactive)
GGUUGUUUUGGAAUUGAUATT against Smu1	-2.82 (active)
CCUACUACAUCCGCUACUGTT against Apba2	-0.366 (inactive)

Sequence	z-score
GGAUUCAUCAUCUACCCGGTT against C1ql4	-1.08 (inactive)
GGGAAGUGGAAACAGUUCUTT against Icam2	0.461 (inactive)
CCAUUGCAGCAUACUGUCCTT against Serpina1b	-0.402 (inactive)
GGACCAGAGUAACUUGAAUTT against Zfp128	-0.66 (inactive)
GGUCAGAAUCUUUGUUCCUTT against Ndufs4	-0.912 (inactive)
GGAAUGGGCAGUAUGAGUUTT against Ocrl	-1.73 (inactive)
GGAUUCUGUGCUUUCCUGGTT against Pomt2	-0.77 (inactive)
CCAGUCUUAUCUGUAGAAGTT against Obox1	-1.69 (inactive)
GCCUGUGUAUUCUCGCUAUTT against Mon1a	0.345 (inactive)
GCCUGAGUUAUGUUUAAAGTT against Pgam5	0.00362 (inactive)
GCCAAGCUUACUCAGAUUUTT against Mslnl	2.45 (active)
GCCAUGUGAGACUCUUAUATT against Slc2a9	0.62 (inactive)
CCAUUGAAAAACUGGACAGTT against Olfr1463	3.26 (active)
GGAGGAACAAUCAUCUAUATT against Ripk2	1.1 (inactive)
GGUGAACCCUUUGAGGAAGTT against Gstt3	-0.42 (inactive)
GCAGAGGAGUGAAUAGAUATT against Dtx3l	0.45 (inactive)
GCUUGCUAGAUUGGUGUUGTT against Arhgap17	3.32 (active)
GGUGGAAAAGUGAAAAAGGTT against Ddx18	0.158 (inactive)
GGCCUCUGAGGACAAGUUUTT against Als2cl	0.0383 (inactive)
GGCCGAGAAGAUCAAAGCATT against Mrpl12	-0.116 (inactive)

— PubChem BioAssay AID1508600 (Functional Genomics Laboratory (NCATS/FGL), 2020)
